Measurements taken from PubChem BioAssay (NCI).
Values joined by “and” are separate entries in the source; they are usually repeats but may differ in a detail not shown here. Identical values can stand only once. Compounds without any hit were thinned out: in the full panel of roughly 83,000, 20% have a hit.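 Assay: single dose, 48 h. Readout: percent growth (0 = no net growth; negative = cell death). Active: <10.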 Active and inactive are the calls of the source.

The compounds below were run on SR leukemia (assay: NCI-60 one-dose screen, 48 h (100 = growth as untreated, 0 = no growth, -100 = all killed)). Details: 10 µM unless noted.
Procedure: Growth inhibition of the SR human tumor cell line is measured as a screen for anti-cancer activity. Cells are grown in 96 well plates and exposed to the test compound for 48 hours. Compounds are tested at a single concentration, which is 10^-5 M for most compounds. The reported endpoint is percent growth (GI% or GIPRCNT), where numbers from 0 - 100% represent growth inhibition, and numbers from -100% - 0 represent cell death. For example, a value of 40 represents 60% growth inhibition. A value of 0 means no net growth occurred over the course of the experiment. A value of -40 indicates 40% of cells at the beginning of the experiment died by the end of the experiment. A value of -100 means all cells are dead at the end of the experiment.
NCI-60 Human Tumor Cell Lines Screen was performed using the standard one-dose NCI protocol, which is described in more detail at https://dtp.cancer.gov/discovery_development/nci-60/default.htm.
Compounds with GIPRCNT values below 10 were considered active. Activity score was based on GIPRCNT using the following formula: […]
Score is 0 for GIPRCNT values of 100 or above, 50 for GIPRCNT values of 0, and 100 for GIPRCNT values of -100.
With COc1ccc(C2=Nc3c(N)nc(N)nc3NC(c3ccc(Oc4nc(Nc5ccc(F)cc5)nc(N(C)C)n4)c(OC)c3)C2)cc1 (stereo not given) the growth was -29.4% (active). For COc1ccc(/C=C/c2nc3ccccc3c(=O)n2CC(=O)Nc2ccccc2)cc1, the growth was 54.7% (inactive). N#CC1=C(c2ccco2)Nc2c(c(-c3ccccc3)nn2-c2ccccc2)C12C(=O)Nc1ccc(Cl)cc12 (stereo not given) was tested, and the growth was -2.37% (active). In the case of COc1ccc(NC(=O)CSc2nnc(-c3ccc(-c4nc5ccc(Cl)cc5[nH]4)cc3)o2)cc1, the growth is reported as 18.5% (inactive). With C#CCCCNCCNc1ccnc2cc(Cl)ccc12 the growth was 2.22% (active). With C[C@@H]1CN(c2ccc3ncc(C#Cc4cncc(C(=O)Nc5ccc(CN6CCN(C)CC6)c(C(F)(F)F)c5)c4)n3n2)C[C@@H](C)O1 the growth was -27.6% (active). For Cc1nc2sccn2c1-c1nnc(SCc2ccccc2)o1, the growth was 87.5% (inactive). For COc1ccc(N=Nc2c(N)nn3c(-c4ccc5c(c4)C=S=C5)ccnc23)cc1, the growth was 33.9% (inactive). With CC(=O)C[n+]1cccc2c3ccccc3ccc21 the growth was 66.3% (inactive). In the case of CN1CCN(C(=O)Oc2cc3c(c4ccccc24)[C@H](CCl)CN3C(=O)c2cc3cc(OCCCN4CCC4)ccc3[nH]2)[C@H]2CSSC[C@H]21, the growth is reported as -21.2% (active). COC(=O)c1c(C(=O)OC)c2ccc3c4ccccc4ccc3n2c1C(=O)C(C)Br (stereo not given) was tested, and the growth was 3.43% (active). COc1cc2cc(C(=O)N3C[C@@H](CCl)c4c3cc(OC(=O)N(C)CCSSCCN3CCOCC3)c3ccccc43)[nH]c2c(OC)c1OC was tested, and the growth was -23.5% (active). In the case of CCCCNc1ccc2c3c(cccc13)C(=O)N(c1cccc(-c3nn(-c4ccccc4)cc3-c3nc4ccccc4s3)c1)C2=O, the growth is reported as 95.5% (inactive). Cc1[nH]nc2ccc3nc(-c4cnn(CCO)c4)c4c(c3c12)CCCC4 was tested, and the growth was 13.8% (inactive). O=C(Cc1c(-c2cccc([N+](=O)[O-])c2)n(-c2ncnc3c2c(-c2ccccc2)c(-c2ccccc2)n3Cc2ccccc2)[nH]c1=O)c1ccc(Cl)c(Cl)c1 was tested, and the growth was 59.8% (inactive). For CC(=O)Nc1cccc(-n2c(COc3ccc(Br)cc3)nc3ccccc32)c1, the growth was 79.1% (inactive) and 87.9% (inactive). With CC(Nc1ncnc2ccc(-c3ccc4oc(N)nc4c3)cc12)c1ccccc1 (stereo not given) the growth was -53.7% (active). With CCc1ccccc1NC(=O)N/C(N)=N/c1nc2ccccc2s1 the growth was 7.38% (active). In the case of Cn1cc(-c2cc(N)n3nc(-c4c[nH]c5ccc(Cl)cc45)cc3n2)c2cccnc21, the growth is reported as -26.2% (active). O=C(CSc1nc2sc3c(c2c(=O)n1-c1ccc(Cl)cc1)CCCC3)NNC(=O)c1ccc(F)cc1 was tested, and the growth was 46.3% (inactive). For COc1ccc2c(c1)C(Sc1ccc(Cl)cc1)c1c(nc(N)c(C#N)c1N)O2 (stereo not given), the growth was -3.94% (active). For Cn1cc(-c2cc(N)n3nc(-c4c[nH]c5ccccc45)cc3n2)c2cc(Cl)ccc21, the growth was 20% (inactive). With Nc1nnc(-c2cncc(Br)c2)c(-c2c[nH]c3ccc(Br)cc23)n1 the growth was 54.3% (inactive). COc1c2c(cc3c1C(CCc1ccccc1)N(C)CC3)OCO2 (stereo not given) was tested, and the growth was -9.93% (active). COc1c(F)ccc(C(=O)Nc2ccc3nc(NC(=O)C4CCCN(S(=O)(=O)c5ccc(C(C)(C)C)cc5)C4)sc3c2)c1F (stereo not given) was tested, and the growth was 17.3% (inactive). In the case of Cc1ccc(NC(=O)N/N=C/c2c[nH]c3ccccc23)c(C)c1, the growth is reported as 12.3% (inactive). In the case of COC(=O)c1ccc(-c2c(-c3ccccc3)c(F)c3oc(C(=O)OC)c(N)c3c2-c2ccccc2)cc1, the growth is reported as 76.9% (inactive). With O=C(NNC(=S)NCCc1ccccc1)c1ccc(OCc2nc3ccc(Cl)cc3[nH]2)cc1 the growth was 54.2% (inactive). In the case of COc1ccc2[nH]c(=O)c(CSc3ccccc3Nc3nccc(-c4ccc5c(c4)OCO5)n3)cc2c1, the growth is reported as 67.3% (inactive). With COc1cc(CNC(=O)C[C@H](C)CCC=C(C)C)ccc1OCc1cn(-c2cccc(C(F)(F)F)c2)nn1 the growth was 41.5% (inactive). For Oc1ccc(Cl)c(Nc2nc(SCCN3CCOCC3)nc3c2cnn3CC(Cl)c2ccc(Br)cc2)c1 (stereo not given), the growth was -26.7% (active). With COc1ccc(-c2nc3ccccc3n2CC(=O)N=Nc2c(O)[nH]c3ccc(OC)cc23)cc1 the growth was 0.469% (active). For CC1=C(C(=O)Nc2ccccc2)C(c2cccc(Cl)c2Cl)n2c(nc3ccccc32)N1 (stereo not given), the growth was 6.58% (active). With O=C(NC(=S)N1CCN(c2ncnc3c2cnn3-c2ccccc2)CC1)c1ccc(F)cc1 the growth was 8.59% (active). In the case of COc1ccc(-c2nc3ccc(-c4nnc(SCc5ccccc5)o4)cc3[nH]2)cc1OC, the growth is reported as 56.3% (inactive). With Nc1cc(-c2c[nH]c3ccc(Cl)cc23)nc2cc(-c3c[nH]c4ccccc34)nn12 the growth was 10.2% (inactive). In the case of CCC(=O)c1cc(C(=O)OC)c2ccc3c4ccccc4ccc3n12, the growth is reported as 68.3% (inactive). In the case of COc1ccc2c(c1)N=c1c-2cc2c(O)[nH]c(=S)n2c1=O, the growth is reported as 21.7% (inactive). With O=C1/C(=C/c2cccc3c2OCO3)Cc2c(F)cc(Br)cc21 the growth was 104% (inactive). O=Cc1cncc(-c2ccc3ncnc(N4CCc5cc(F)c(Cl)cc54)c3c2)c1 was tested, and the growth was -4.69% (active).
